From PubChem BioAssay (NCATS)
“And” between values parts separate entries of the source, which are not always exact repeats. Equal entries are not always repeated. Results filed as inconclusive are left out. The source made the active and inactive calls. Unless noted, calls follow the shape of the dose curve; as a rule, active = well fitted curve in the direction sought with a large enough effect; inconclusive = small, poorly fitted or top-dose-only effect, or another doubt; inactive = no such curve, though single readings can be large; an effect the other way counts as inactive or inconclusive.

Columns and labels:
[1] = Cell Viability - LYMP2-023 (AID 975);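 also: cellular ATP measured by luciferase luminescence as viability proxy; series mostly up to about 92 µM; plate controls were DMSO only for no effect and 92 µM tetraoctylammonium bromide control for full effect; nearly all actives have a fitted effect of over 55% in size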
In short: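 Concentration-dependent drop in intracellular ATP measures acute cytotoxicity in a human lymphoblastoid line treated for 24 hours in complete culture medium. AC50 values are taken from Hill-equation fits of qHTS data.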

[2] = Cell Viability - LYMP2-025 (AID 976);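 also: series mostly up to about 92 µM; plate controls were DMSO only for no effect and tetraoctylammonium bromide control for full effect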
In short: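 In qHTS format, LYMP2-025 lymphoblastoid cells in complete culture medium received compound for 24 hr; ATP-based CellTiter-Glo signal gave viability, with AC50 derived by Hill equation.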

[3] = Cell Viability - LYMP2-002 (AID 977);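 also: series mostly up to about 92 µM; compound exposure lasted 24 h at 37 °C; plate controls were DMSO only for no effect and 92 µM tetraoctylammonium bromide for full effect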
In short: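 Human lymphoblastoid LYMP2-002 cells, 2500 per well, exposed to compounds for 24 h at 37 C in complete medium; viability read as intracellular ATP by CellTiter-Glo luminescence, AC50 from Hill fits.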

[4] = Cell Viability - LYMP2-006 (AID 978); also: series mostly up to about 92 µM; % is scaled to controls: 0 for no effect and ±100 for the full control effect; nearly all actives have a fitted effect of over 60% in size
In short: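 Human lymphoblastoid cells (LYMP2-006), 2500/well in complete medium, were treated with compound for 24 hr at 37 C. Cellular ATP was read by CellTiter-Glo luminescence after 30 min, and AC50 values came from Hill-equation fits of concentration-response data.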

[5] = Cell Viability - LYMP2-007 (AID 979);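 also: cells exposed to compound for 24 h before reading; 0% = DMSO only and the negative end = 92 µM tetraoctylammonium bromide; nearly all actives have a fitted effect of over 60% in size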
In short: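 Acute toxicity is scored as a concentration-dependent fall in intracellular ATP in human lymphoblastoid cells treated 24 hr at 37 C, measured by luciferase luminescence; Hill-equation modelling yields AC50.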

[6] = Cell Viability - LYMP2-008 (AID 980); also: % is scaled to controls: 0 for no effect and ±100 for the full control effect; nearly all actives have a fitted effect of over 60% in size
In short: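 Acute cytotoxicity is scored as concentration-dependent loss of cellular ATP in a human lymphoblastoid line after 24 hr treatment at 37 C. ATP is quantified by luciferase luminescence.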

[7] = Cell Viability - LYMP2-010 (AID 981); also: % is scaled to controls: 0 for no effect and ±100 for the full control effect; nearly all actives have a fitted effect of over 55% in size
In short: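 Acute toxicity is scored as a concentration-dependent loss of cellular ATP in human lymphoblastoid cells after 24 hr compound exposure in complete medium. Tetraoctylammonium bromide is the positive control.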

[8] = Cell Viability - LYMP2-012 (AID 982);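 also: cellular ATP by luciferase luminescence where a drop means cytotoxicity; cells exposed to compound for one day before reading; 0% = DMSO only and full loss = 92 µM tetraoctylammonium bromide; nearly all actives have a fitted effect of over 55% in size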
[9] = Cell Viability - LYMP2-014 (AID 983);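 also: series mostly up to about 92 µM; plate controls were DMSO only for no effect and 92 µM tetraoctylammonium bromide for full effect; nearly all actives have a fitted effect of over 50% in size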
In short: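 Decrease in intracellular ATP after 24 hr treatment at 37 C, measured by luciferase luminescence, indicated cytotoxicity. Concentration-response data were fitted with the standard Hill equation to give AC50.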

[10] = Cell Viability - LYMP2-016 (AID 984); also: % is scaled to controls: 0 for no effect and ±100 for the full control effect; nearly all actives have a fitted effect of over 55% in size
In short: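 Human lymphoblastoid LYMP2-016 cells, 2500 per well, treated with compounds for 24 h at 37 C. Viability read as intracellular ATP by CellTiter-Glo luminescence after 30 min at room temperature; AC50 from Hill fits of concentration-response.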

[11] = Cell Viability - LYMP2-018 (AID 985);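 also: compound exposure lasted 24 hr at 37 °C; plate controls were DMSO only for no effect and tetraoctylammonium bromide at 92 µM for full effect; nearly all actives have a fitted effect of over 50% in size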
In short: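 Acute cytotoxicity is scored as a concentration-dependent drop in intracellular ATP after 24 hr exposure of the lymphoblastoid line in complete culture medium, measured by luciferase luminescence. Potency is expressed as AC50 from Hill modelling.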

[12] = Cell Viability - LYMP2-020 (AID 986)
In short: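 Acute cytotoxicity in a human lymphoblastoid line is scored as a concentration-dependent fall in cellular ATP after 24 hr at 37 C in complete medium. The positive control is tetraoctylammonium bromide, and potency is given as Hill-fit AC50.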

[13] = Cell Viability - LYMP2-022 (AID 987)
In short: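 Acute toxicity in a human lymphoblastoid line is scored as decreased intracellular ATP after 24 hr compound treatment at 37 C. ATP is measured by CellTiter-Glo luminescence; curves are fitted with the Hill equation to give AC50.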

[14] = Cell Viability - LYMP2-024 (AID 988);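 also: plate controls were DMSO only for no effect and 92 µM tetraoctylammonium bromide for full effect; nearly all actives have a fitted effect of over 60% in size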
In short: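 Acute toxicity is measured as concentration-dependent loss of intracellular ATP in a human lymphoblastoid line treated 24 hours at 37 C. Luciferase luminescence quantifies ATP; AC50 values come from standard Hill-equation modelling.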

[15] = Cell Viability - LYMP2-026 (AID 989); also: % is scaled to controls: 0 for no effect and ±100 for the full control effect; nearly all actives have a fitted effect of over 50% in size
In short: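 Concentration-dependent loss of intracellular ATP in human lymphoblastoid cells after 24 hr at 37 C, quantified by luciferase luminescence. AC50 derived from standard Hill equation.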

[16] = Cell Viability - LYMP1-002 - Assay at 24 hr (AID 993); also: % is scaled to controls: 0 for no effect and ±100 for the full control effect
In short: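 qHTS, LYMP1-002 lymphoblastoid, 24 h cpd, 37 C, CellTiter-Glo ATP luminescence; AC50 via Hill eq.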

[17] = Cell Viability - LYMP1-002 - Assay at 40 hr (AID 994)
In short: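 Viability in the human lymphoblastoid line was measured as intracellular ATP via CellTiter-Glo after 40 hr compound exposure. Tetraoctylammonium bromide served as positive control.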

[18] = qHTS assay for small molecule antagonists of peroxisome proliferator-activated receptor delta signaling (AID 588535; active = well fitted inhibition curve with a large enough effect in the signal ratio, with a control signal flat, not every such curve was filed as active; the % refers to the signal ratio); conditions: HEK293T PPARd-UAS-bla, beta-lactamase FRET ratio, 18 h; 460 nm channel
In short: (§1)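 Cells were seeded at 4000 per well in assay medium containing 2% charcoal/dextran FBS and held 5 hrs at 37 C. Compounds were then added for 18 hrs. CCF4 substrate was applied for 2 hrs at room temperature before fluorescence reading.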

[19] = target: Peroxisome proliferator-activated receptor delta (Homo sapiens) (UniProt Q03181); assay: as above
In short: as §1

[20] = target: Vitamin D3 receptor (Homo sapiens) (UniProt P11473); assay: qHTS assay for small molecule antagonists of vitamin D receptor signaling (AID 588541; calls by dose curve;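 also: receptor activated by calcitriol during compound treatment; series mostly up to about 77 µM; % is scaled to controls: 0 for no effect and ±100 for the full control effect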)
In short: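 VDR-UAS-bla HEK293T cells in 2% charcoal-stripped FBS were stimulated with 1-alpha,25-dihydroxyvitamin D3 (3 nM final) plus compound for 16 h at 37 C. The beta-lactamase CCF4 readout was normalized to 50 nM agonist and DMSO, and Hill fits gave IC50.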

[21] = target: Vitamin D3 receptor (Homo sapiens) (UniProt P11473); assay: qHTS assay for small molecule agonists of vitamin D receptor signaling (AID 588543; calls by dose curve;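 also: 0% = DMSO basal and 100% = reference agonist control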)
In short: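 VDR-UAS-bla HEK293T cells, 2000/well, 2% charcoal-stripped FBS; compound titration 16 h at 37 C; CCF4 beta-lactamase ratio read. Normalized to 50 nM 1-alpha,25-dihydroxyvitamin D3 (100%) and DMSO; Hill fit gives EC50, efficacy.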

[22] = target: Thyroid hormone receptor beta (Homo sapiens) (UniProt P10828); assay: qHTS assay for small molecule agonists of thyroid hormone receptor beta signaling (AID 588545; calls by dose curve;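 also: 0% = DMSO only and 100% = 10 nM T3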)
In short: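 Beta-lactamase reporter activity under TR response element control is measured in HEK 293 cells after 18 hrs compound exposure. Signal is ratiometric CCF4 fluorescence, 460/530 nm.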

[23] = qHTS assay for small molecule antagonists of retinoid X receptor alpha signaling (AID 588546; active = well fitted inhibition curve with a large enough effect in the signal ratio, with a control signal flat, not every such curve was filed as active; the % refers to the signal ratio;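 also: cells stimulated with 9-cis-retinoic acid as agonist; % is scaled to controls: 0 for no effect and ±100 for the full control effect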); conditions: HEK293T RXRa-UAS-bla, beta-lactamase ratio, antagonist mode; measured here: W530 green channel, cytotoxicity proxy
In short: (§2)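 Beta-lactamase reporter inhibition, read as CCF4 fluorescence ratio (ex 405, em 460/530 nm) after 2 h at RT. HEK293T UAS-bla cells, 2500/well, were stimulated with 9-cis-RA at 500 or 100 nM final alongside test compound for 18 h at 37 C.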

[24] = target: Retinoic acid receptor RXR-alpha (Homo sapiens) (UniProt P19793); assay: as above; conditions: HEK293T RXRa-UAS-bla, beta-lactamase ratio, antagonist mode
In short: as §2

[25] = target: Thyroid hormone receptor beta (Homo sapiens) (UniProt P10828); assay: qHTS assay for small molecule antagonists of thyroid hormone receptor beta signaling (AID 588547; active = well fitted inhibition curve with a large enough effect in the signal ratio, with a control signal flat, not every such curve was filed as active; the % refers to the signal ratio;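 also: cells stimulated with 0.4 nM T3 agonist during compound exposure; series mostly up to about 77 µM; % is scaled to controls: 0 for no effect and ±100 for the full control effect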); conditions: TR-UAS-bla HEK293, beta-lactamase ratio, antagonist mode, 18 h
In short: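 TR-UAS-bla GripTite HEK293 cells in 2% charcoal/dextran FBS medium; compounds 0.59 nM to 92 uM with T3 at 0.4nM final, 18 h at 37 C. Beta-lactamase read by CCF4 fluorescence (460/530 nm); Hill fits gave IC50 and efficacy.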

[26] = target: Voltage-gated inwardly rectifying potassium channel KCNH2 (Homo sapiens) (UniProt Q12809); assay: qHTS Assay for Small Molecule Inhibitors of the Human hERG Channel Activity (AID 588834);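 also: top concentration of the series differs between compounds; % is scaled to controls: 0 for no effect and ±100 for the full control effect; lower thallium flux fluorescence means stronger hERG block; nearly all actives have a fitted effect of over 50% in size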
In short: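 U2OS cells BacMam-transduced with hERG, 2000 cells/well, compound ~10 min at 37 °C before stimulation buffer. FluxOR thallium flux fluorescence read kinetically on FDSS; decrease indicates block; AC50 from Hill fits.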

[27] = qHTS assay for small molecule agonists of the antioxidant response element (ARE) signaling pathway (AID 651741; active = well fitted activation curve with a large enough effect in the signal ratio; the % refers to the signal ratio; also: potency is read from the fitted curve at half-maximal effect)
In short: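 HepG2 ARE-bla cells plated at 2,000 cells/well and incubated 5 h at 37 C/5% CO2 received 23 nL compound in DMSO. After 16 h at 37 C, LiveBLAzer B/G FRET substrate was applied for 2 h at room temperature and fluorescence read.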

[28] = qHTS assay for small molecule activators of the p53 signaling pathway (AID 651743; active = well fitted activation curve with a large enough effect in the signal ratio, not every such curve was filed as active; the % refers to the signal ratio; also: series mostly up to about 92 µM; % of control where 0% means no effect); conditions: HCT-116 p53RE-bla, beta-lactamase FRET ratio, 16 h; stronger effect = higher value
In short: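 HCT-116 p53RE-bla, 4,000 cells/well; 5 h settle; cpd/DMSO 16 h, 37 C; LiveBLAzer B/G 2 h RT; fluorescence intensity.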

[29] = qHTS assay for small molecule activators of the nuclear factor-kappa B (NF-kB) signaling pathway (AID 651749; active = well fitted activation curve with a large enough effect in the signal ratio; the % refers to the signal ratio; also: series mostly up to about 77 µM; % of control where 0% means no effect); conditions: NF-kB-bla ME-180 cells, beta-lactamase FRET ratio, 16 h; stronger effect = higher value
In short: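 Incubation lasted 16 hr at 37C in 5% CO2 after 23 nL compound addition to ME-180 NF-kB-bla cells. Activation appears as beta-lactamase-mediated FRET loss.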

[30] = qHTS assay for environmental chemicals that activate the Aryl hydrocarbon Receptor (AhR) signaling pathway (AID 651777); conditions: 1A2-DRE human hepatoma cells, luciferase, 24 h; stronger effect = higher value; also: % of control where 0% means no effect; nearly all actives have a fitted effect of over 15% in size
In short: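 1A2-DRE human hepatoma reporter line; 1,200 cells/well; cmpd or DMSO 24 h, 37 C/5% CO2; One-Glo 30 min RT; luciferase lum.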

[31] = target: Peroxisome proliferator-activated receptor alpha (Homo sapiens) (UniProt Q07869); assay: qHTS assay for small molecule agonists of the peroxisome proliferator-activated receptor alpha (PPARalpha) signaling pathway (AID 651778); conditions: PathHunter PPARalpha complementation, chemiluminescence, 6 h; stronger effect = higher value; also: % of control where 0% means no effect
In short: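 Enzyme-fragment complementation assay in which ligand-bound PPARalpha translocates and forms an active enzyme that generates chemiluminescence. Cells were plated overnight, exposed to compound for 6 hr at 37 C, and then given detection reagent for 60 min at room temperature.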

[32] = target: Nuclear receptor ROR-gamma (Homo sapiens) (UniProt P51449); assay: qHTS assay for small molecule antagonists of the retinoid-related orphan receptor gamma (ROR-gamma) signaling pathway (AID 651802)
In short: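 Antagonism is scored as a fall in luminescence from a RORE-luciferase reporter in CHO cells expressing ROR under a TET-inducible promoter, measured 16hr after doxycycline induction in the presence of compound.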

[33] = qHTS assay for small molecule agonists of the antioxidant response element (ARE) signaling pathway measured by Nrf2-dependant transcriptional activity (AID 720636; active = well fitted curve in the direction sought with a large enough effect in the repeat runs; an effect the other way counts as inactive or inconclusive;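 also: HepG2 cells with an ARE-driven luciferase reporter; % of control where 0% means no effect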)
In short: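 Cells: ARE-luc HepG2 with Nrf2-responsive luciferase. Medium contained 1% dialyzed FBS. Compound exposure lasted 16 hr at 37 C and 5% CO2, followed by ONE-Glo luciferase detection.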

[34] = qHTS assay for small molecule antagonists of the retinoid-related orphan receptor gamma (ROR-gamma) signaling pathway - cell viability counter screen (AID 720652; active = well fitted curve in the direction sought with a large enough effect in the repeat runs; an effect the other way counts as inactive or inconclusive)
In short: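 Cytotoxicity is quantified via intracellular ATP (CellTiter-Glo luminescence) in doxycycline-induced CHO ROR response element-luciferase reporter cells treated with compound for 16 hr at 37 C, 5% CO2.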

[35] = qHTS assay for small molecule agonists of the antioxidant response element (ARE) signaling pathway measured by Nrf2-dependant transcriptional activity - cell viability counter screen (AID 720653; active = well fitted curve in the direction sought with a large enough effect in the repeat runs; an effect the other way counts as inactive or inconclusive; also: % is scaled to controls: 0 for no effect and ±100 for the full control effect); conditions: ARE-bla HepG2 viability, CellTiter-Glo ATP luminescence, 16 h; stronger effect = lower value
In short: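 ARE-bla HepG2 cells treated with compounds for 16 h at 37C; this counter screen measures viability as intracellular ATP by CellTiter-Glo luminescence after 30 min at room temperature.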

[36] = qHTS assay for cell viability of HEK293 cells (AID 743288); conditions: ATP luminescence (CellTiter-Glo), 18 h, stronger effect = lower value
In short: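 Parental HEK293 cells, 2,000 per well, preincubated at least 5 h at 37 C, then exposed to compounds in DMSO for 18 h at 37 C. Viability by CellTiter-Glo ATP luminescence after 30 min at room temperature.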

[37] = qHTS assay for cell viability of the p53RE-bla HCT-116 cell line (AID 743292)
In short: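 HCT-116 p53RE-bla cells seeded 4,000/well; 5 h at 37 C; compound (DMSO) added; 16 h at 37 C; CellTiter-Glo added, 30 min RT; luminescence read.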

[38] = Primary qHTS for inhibitors of nuclear receptor binding SET domain protein 2 (NSD2) in an RCH-ACV wild type WT cells (2C) (AID 1645877); also: potency is read from the fitted curve at half-maximal effect; nearly all actives have a fitted effect of over 70% in size
[39] = qHTS drug screen for cell cycle checkpoint inhibitors in PARPi-resistant BRCA-mutant ovarian cancer cell lines. (AID 1963452; calls by dose curve); conditions: PEO1/OlaR viability, CellTiter-Glo luminescence, 96 h, stronger effect = lower value
In short: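 PEO1, PEO4 and PEO1/OlaR ovarian cancer cells, 600 per well, exposed 96 h at 37C to a dilution series. Viability read by CellTiter-Glo luminescence, normalized to DMSO and empty wells; activity summarized as Z-AUC.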

Sequence of Thyroid hormone receptor beta (Homo sapiens) (P10828 whole entry, looked up): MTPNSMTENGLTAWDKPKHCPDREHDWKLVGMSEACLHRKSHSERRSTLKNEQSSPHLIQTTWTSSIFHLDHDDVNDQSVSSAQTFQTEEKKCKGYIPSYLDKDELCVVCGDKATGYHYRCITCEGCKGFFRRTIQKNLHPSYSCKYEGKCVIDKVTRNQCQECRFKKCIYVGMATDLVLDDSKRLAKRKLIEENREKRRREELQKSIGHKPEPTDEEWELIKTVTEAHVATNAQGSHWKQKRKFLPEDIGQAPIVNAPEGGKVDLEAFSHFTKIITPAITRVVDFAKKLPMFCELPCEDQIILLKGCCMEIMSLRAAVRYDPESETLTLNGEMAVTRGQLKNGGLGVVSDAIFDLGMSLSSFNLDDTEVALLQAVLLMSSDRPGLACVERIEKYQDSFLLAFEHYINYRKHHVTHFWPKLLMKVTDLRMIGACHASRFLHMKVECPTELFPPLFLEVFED
Sequence of Vitamin D3 receptor (Homo sapiens) (P11473 whole entry, looked up): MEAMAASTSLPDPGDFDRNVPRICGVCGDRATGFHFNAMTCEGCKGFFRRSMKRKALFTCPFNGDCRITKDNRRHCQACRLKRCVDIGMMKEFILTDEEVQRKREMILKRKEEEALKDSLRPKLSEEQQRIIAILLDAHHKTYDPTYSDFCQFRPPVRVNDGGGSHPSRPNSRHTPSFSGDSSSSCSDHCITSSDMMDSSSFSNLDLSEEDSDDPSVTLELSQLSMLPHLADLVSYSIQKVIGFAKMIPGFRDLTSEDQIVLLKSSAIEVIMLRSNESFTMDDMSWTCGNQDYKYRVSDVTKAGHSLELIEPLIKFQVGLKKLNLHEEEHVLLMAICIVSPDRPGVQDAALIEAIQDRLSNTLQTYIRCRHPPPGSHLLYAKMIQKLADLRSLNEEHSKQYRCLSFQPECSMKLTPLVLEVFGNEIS
Sequence of Retinoic acid receptor RXR-alpha (Homo sapiens) (P19793 whole entry, looked up): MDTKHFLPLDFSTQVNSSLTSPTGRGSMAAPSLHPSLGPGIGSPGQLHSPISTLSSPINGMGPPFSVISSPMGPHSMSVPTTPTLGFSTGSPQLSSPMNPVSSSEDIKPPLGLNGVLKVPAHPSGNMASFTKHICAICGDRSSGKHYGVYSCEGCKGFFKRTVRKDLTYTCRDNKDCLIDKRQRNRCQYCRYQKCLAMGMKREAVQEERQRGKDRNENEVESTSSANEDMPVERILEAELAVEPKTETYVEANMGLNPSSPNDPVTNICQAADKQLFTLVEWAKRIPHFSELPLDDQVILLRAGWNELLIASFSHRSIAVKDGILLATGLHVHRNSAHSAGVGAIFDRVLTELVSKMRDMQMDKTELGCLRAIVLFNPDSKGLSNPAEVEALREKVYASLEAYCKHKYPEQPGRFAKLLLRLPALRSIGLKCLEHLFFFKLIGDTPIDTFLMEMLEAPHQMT
Sequence of Peroxisome proliferator-activated receptor alpha (Homo sapiens) (Q07869 whole entry, looked up, the tested form may be a part): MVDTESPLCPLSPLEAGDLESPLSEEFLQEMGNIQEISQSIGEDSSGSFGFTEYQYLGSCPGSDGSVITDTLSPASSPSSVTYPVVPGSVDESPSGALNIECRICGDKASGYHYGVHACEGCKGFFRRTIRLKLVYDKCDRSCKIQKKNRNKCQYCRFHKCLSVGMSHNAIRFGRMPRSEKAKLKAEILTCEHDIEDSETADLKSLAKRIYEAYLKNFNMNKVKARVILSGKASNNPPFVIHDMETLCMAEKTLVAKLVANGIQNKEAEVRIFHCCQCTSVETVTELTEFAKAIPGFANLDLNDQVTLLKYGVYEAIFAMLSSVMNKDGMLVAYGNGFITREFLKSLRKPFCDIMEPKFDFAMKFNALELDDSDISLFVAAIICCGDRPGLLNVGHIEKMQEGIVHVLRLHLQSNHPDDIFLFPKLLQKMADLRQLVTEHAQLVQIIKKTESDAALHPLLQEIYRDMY
Sequence of Nuclear receptor ROR-gamma (Homo sapiens) (P51449 whole entry, looked up): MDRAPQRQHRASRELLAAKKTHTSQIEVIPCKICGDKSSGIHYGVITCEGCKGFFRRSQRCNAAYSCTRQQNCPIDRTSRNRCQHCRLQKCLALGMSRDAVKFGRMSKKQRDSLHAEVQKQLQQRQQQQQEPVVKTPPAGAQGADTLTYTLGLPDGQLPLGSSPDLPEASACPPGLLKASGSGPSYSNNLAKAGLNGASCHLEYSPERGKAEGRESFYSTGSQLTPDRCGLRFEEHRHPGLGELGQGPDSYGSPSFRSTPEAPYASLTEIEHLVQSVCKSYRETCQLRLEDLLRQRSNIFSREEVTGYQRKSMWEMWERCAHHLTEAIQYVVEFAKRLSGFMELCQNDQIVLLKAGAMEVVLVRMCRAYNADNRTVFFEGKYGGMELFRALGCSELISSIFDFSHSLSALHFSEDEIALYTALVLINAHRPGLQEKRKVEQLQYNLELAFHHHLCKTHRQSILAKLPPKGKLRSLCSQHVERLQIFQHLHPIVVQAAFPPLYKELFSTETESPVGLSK
Sequence of Voltage-gated inwardly rectifying potassium channel KCNH2 (Homo sapiens) (Q12809 whole entry, looked up): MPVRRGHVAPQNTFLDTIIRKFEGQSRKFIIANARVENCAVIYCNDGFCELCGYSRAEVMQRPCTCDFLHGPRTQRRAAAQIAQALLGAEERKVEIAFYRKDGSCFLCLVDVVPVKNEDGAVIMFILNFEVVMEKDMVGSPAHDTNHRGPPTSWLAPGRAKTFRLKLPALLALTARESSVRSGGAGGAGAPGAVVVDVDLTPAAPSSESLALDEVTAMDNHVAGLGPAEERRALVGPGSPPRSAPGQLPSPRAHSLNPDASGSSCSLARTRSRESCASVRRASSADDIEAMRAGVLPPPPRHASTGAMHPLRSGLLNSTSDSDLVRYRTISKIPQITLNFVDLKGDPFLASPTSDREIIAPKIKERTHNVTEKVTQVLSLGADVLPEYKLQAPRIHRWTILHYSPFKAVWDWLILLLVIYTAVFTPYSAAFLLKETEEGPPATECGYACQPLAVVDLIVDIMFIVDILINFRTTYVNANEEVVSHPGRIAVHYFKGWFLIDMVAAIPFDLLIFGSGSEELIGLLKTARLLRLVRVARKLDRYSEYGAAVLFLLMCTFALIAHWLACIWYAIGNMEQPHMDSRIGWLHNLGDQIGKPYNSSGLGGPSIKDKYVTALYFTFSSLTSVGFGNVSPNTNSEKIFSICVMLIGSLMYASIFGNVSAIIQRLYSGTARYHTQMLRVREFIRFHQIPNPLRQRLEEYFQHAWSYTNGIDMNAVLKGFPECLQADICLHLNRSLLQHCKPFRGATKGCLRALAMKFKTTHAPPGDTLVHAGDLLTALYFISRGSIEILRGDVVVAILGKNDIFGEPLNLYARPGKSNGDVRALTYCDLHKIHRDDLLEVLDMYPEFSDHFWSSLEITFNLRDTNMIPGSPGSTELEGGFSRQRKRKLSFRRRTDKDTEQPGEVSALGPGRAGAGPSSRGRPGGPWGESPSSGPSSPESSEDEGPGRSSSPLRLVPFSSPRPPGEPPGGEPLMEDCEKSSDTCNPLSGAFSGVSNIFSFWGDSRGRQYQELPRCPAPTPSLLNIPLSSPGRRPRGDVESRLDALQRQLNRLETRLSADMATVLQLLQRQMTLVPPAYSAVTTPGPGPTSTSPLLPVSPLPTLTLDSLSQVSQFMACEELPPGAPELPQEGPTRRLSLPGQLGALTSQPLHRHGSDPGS
Sequence of Peroxisome proliferator-activated receptor delta (Homo sapiens) (Q03181 whole entry, looked up): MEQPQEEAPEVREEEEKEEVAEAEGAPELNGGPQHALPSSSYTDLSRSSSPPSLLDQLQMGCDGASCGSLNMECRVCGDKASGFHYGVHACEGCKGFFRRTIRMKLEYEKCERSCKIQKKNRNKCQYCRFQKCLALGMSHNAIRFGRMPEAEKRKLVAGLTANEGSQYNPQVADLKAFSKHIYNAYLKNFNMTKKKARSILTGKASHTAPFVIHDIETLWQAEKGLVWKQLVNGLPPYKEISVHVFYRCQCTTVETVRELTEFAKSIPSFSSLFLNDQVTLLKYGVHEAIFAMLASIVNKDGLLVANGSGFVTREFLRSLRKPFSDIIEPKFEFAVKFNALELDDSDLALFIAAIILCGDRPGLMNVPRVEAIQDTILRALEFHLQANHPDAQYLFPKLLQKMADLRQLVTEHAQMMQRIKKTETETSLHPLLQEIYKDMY

CO[C@H]1/C=C/O[C@@]2(C)Oc3c(C)c(O)c4c(O)c(c(/C=N/N5CCN(C)CC5)c(O)c4c3C2=O)NC(=O)/C(C)=C\C=C\[C@H](C)[C@H](O)[C@@H](C)[C@@H](O)[C@@H](C)[C@H](OC(C)=O)[C@@H]1C
active: Potency [27] 54.5 µM | Potency [38] 16.6 µM
1.13: Z-AUC ([39]; measured here: PEO1 parental Z-AUC)
inactive: outcome [1] | outcome [2] | outcome [3] | outcome [4] | outcome [5] | outcome [6] | outcome [7] | outcome [8] | outcome [9] | outcome [10] | outcome [11] | outcome [12] | outcome [13] | outcome [14] | outcome [15] | outcome [16] | outcome [17] | outcome [19] | outcome [20] | outcome [21] | outcome [22] | max response [24] -24.8% and 0.888% | activity change % (negative = inhibition) [25] 4.86% and -12.3% | outcome [26] | activation [28] -10.4% and -9.54% | activation [29] -0.981% and -2.03% | activation [30] 0.185% and -0.0706% | max response [31] -9.67% and -6.67% | outcome [32] | outcome [33] | outcome [34] | max response [35] -3.19% and -26% | max response [36] -14.9% and -19.1% | outcome [37] | Z-AUC [39] 1.24
91.2%: max response [18]
12.2% and 0.217%: max response [23]
1.29: Z-AUC ([39]; measured here: PEO4 Z-AUC)
